This is an account of results in PubChem BioAssay (Tox21).

Records with an inconclusive call do not appear. A call without a number means that no potency is given here. Values without a mark were called inactive. Active and inactive are the calls of the source. Calls follow the shape of the dose curve; as a rule, active = well fitted inhibition curve with a large enough effect in the repeat runs; inconclusive = weak or mixed curves; inactive = no such curve, though single readings can be large or run the other way.

The nature of the assay: qHTS assay to identify small molecule antagonists of the estrogen related receptor (ERR) signaling pathway from Tox21 library (AID 1224848). Also: nearly all actives have a fitted effect of over 50% in size. The settings on record: ERR reporter cell line, luciferase antagonist mode, 18 h; series mostly up to 92.4 µM. The source says:
U.S. Tox21 Program National Center for Advancing Translational Sciences [NCATS] NIH Chemical Genomics Center [NCGC] U.S. Environmental Protection Agency [EPA] National Institutes of Environmental Health Sciences [NIEHS] National Toxicology Program [NTP] U.S. Food and Drug Administration [FDA] Tox21 Assay Overview: Estrogen related receptors (ERRs), the first orphan nuclear receptors discovered, play an important role in the control of cellular energy metabolism. ERRs are required for high-energy production in response to the environmental challenges. ERR-alpha was also identified as an adverse marker for breast cancer progression; ERR-alpha-positive tumors have a poor prognosis. To screen and to identify environmental compounds that perturb the ERR signaling pathways could provide valuable information for potential therapeutic or preventive measures in the treatment of metabolic disease. For identifying ERR antagonists, ERR cell line (provided by NTP) has been used to screen Tox21 10K library.
Tox21 Assay Protocol Summary: The ERR cells were dispensed at 2,000 cells/5 ul/well in 1536-well white plates using a Multidrop dispenser. After the assay plates were incubated at a 37 C/5% CO2 incubator for 6 hours, 23 nL of compounds dissolved in DMSO, positive and negative controls or DMSO only was transferred to the assay plate by a pin tool. The plates were incubated at 37 C for 18 hours. 4 ul/well of One-Glo reagent was added into the assay plates using a Flying Reagent Dispenser. After 30-minute incubation at room temperature, the luminescence intensity in the plates was measured using a ViewLux plate reader.
A general note: qHTS replaces the single test concentration by a dilution series.
On to `CCCCCCCCOS(=O)(=O)O`, for which the Potency result is “inactive”.
As to `COC(=O)C1CC(=O)C(C(=O)OC)CC1=O` (stereo not given), the activity, negative = inhibition is -0.445% [at 8.39 µM].
`CC(=C(CCOC(=O)C(C)C)SSC(CCOC(=O)C(C)C)=C(C)N(C=O)Cc1cnc(C)nc1N)N(C=O)Cc1cnc(C)nc1N`: the Potency entry is “inactive”.
For `CCO[Si](CCCS)(OCC)OCC`, the Potency entry is “inactive”.
For `Cc1cc2cc3c(C)cc(=O)oc3c(C)c2o1`, the Potency result is “inactive”.
On the same count and under the same terms, the result for `CC(C)(C)OC(=O)c1ccc(O)cc1` reads “inactive”.
Consider `O=C(c1ccc(O)cc1)c1ccc(O)c(O)c1O`, for which the Potency entry is “inactive”.
Still for that read-out and setting: the result for `Cc1ccc(S(=O)(=O)O)c(C)c1` reads “inactive”; that for `Cc1ccsc1/C=C/C1=NCCCN1C`, “inactive”.
The same measure, in the same setting: the result for `BrCCCCCBr` reads “inactive”; that for `CC(=O)c1sc(C)nc1C`, “inactive”; that for `CCNC(=O)C1CC(C)CCC1C(C)C` (stereo not given), “inactive”.
As to `CC(C)(C)NC(N)=O`, the Potency result is “inactive”.
Same read-out and setting: the result for `CN(C)c1ccc(C=O)cc1` reads “inactive”.
Still for that read-out and setting: the value for `O=C1O[C@@H]2[C@@H](O)[C@H](O)O[C@@H]2[C@H]1O` was “inactive”; that for `COc1ccc(OC)c(Cl)c1` was “inactive”.
Same read-out and setting: the value for `CCCCCCCCC1CCC(=O)O1` (stereo not given) was “inactive”; that for `CCCCCCCCCCl` was “inactive”; that for `Nc1ccc([N+](=O)[O-])c(N)c1` was “inactive”.
As for `N[C@@H](CCC(=O)Nc1ccc([N+](=O)[O-])cc1)C(=O)O`, the Potency entry was “inactive”.
For `O=S(O)(O)=S`, the activity, negative = inhibition is 8.94% [at 8.39 µM].
In the case of `COC(=O)[C@@H]1[C@H]2C[C@H]3c4[nH]c5ccccc5c4CCN3C[C@@H]2CC[C@@H]1O`, the Potency result was “inactive”.
The same measure, in the same setting: the result for `CC(C)CC(C)CC(C)CC(C)COC(=O)c1ccccc1C(=O)OCC(C)CC(C)CC(C)CC(C)C` (stereo not given) reads “inactive”.
Same read-out and setting: the result for `Cc1ccc2c(c1)OCC(=O)CO2` reads “inactive”.
On the same count and under the same terms, the value for `CC(C)CCCCOC(=O)c1ccccc1C(=O)OCCCCC(C)C` was “inactive”; that for `O=S(=O)(O)CCN1CCN(CCO)CC1` was “inactive”; that for `CCOc1cc(NC(C)=O)ccc1C(=O)OC` was “inactive”.
`ClCCCl`: the Potency entry is “inactive”.
`C[Si](C)=O`: the activity, negative = inhibition is 1.05% [at 8.39 µM].
Consider `O=C1c2ccccc2C(=O)N1CCl`, for which the Potency result is “inactive”.
As for `CO[C@@H]1[C@@H](OC(N)=O)[C@@H](O)[C@H](Oc2ccc3c(O)c(NC(=O)c4ccc(O)c(CC=C(C)C)c4)c(=O)oc3c2C)OC1(C)C`, the Potency entry was “inactive”.
Take `O=C(OCc1ccccc1)C(=O)OCc1ccccc1`: the Potency entry is “inactive”.
The same measure, in the same setting: the value for `CCCCCCCCSCC` was “inactive”; that for `O=C(CS(=O)Cc1ccco1)NC/C=C\COc1cc(CN2CCCCC2)ccn1` (stereo not given) was “inactive”.
Still for that read-out and setting: the result for `CC(C)=CCOC(=O)c1ccccc1` reads “inactive”.
Still for that read-out and setting: the value for `C[C@@H](O)[C@H]1C(=O)N2C(C(=O)O)=C(SCCN=CN)C[C@H]12` was “inactive”.
Regarding `COCCOCCOCCOCCOCCO`, the Potency result is “inactive”.
The same measure, in the same setting: the value for `COP(=O)(OC)OC(c1ccc(Cl)cc1)P(=O)(OC)OC` (stereo not given) was “inactive”.
Still for that read-out and setting: the value for `O=C1c2cccc3c2[C@H](CCC3)CN1[C@@H]1CN2CCC1CC2` was “inactive”; that for `CCCCCCCCC(=O)Cl` was “inactive”.
